HIF-2a block: HIF-2a inhibition | AID 624352 | 786-0 RCC cells HIF-2a reporter, luciferase luminescence, overnight | inhibition, % at 18.8 µM | 360,000 compounds, 0.72% hits;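 active = inhibition of the luminescence signal of 40% or more relative to plate controls, in a single-dose primary screen at 18.75 µM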
TRPM1 prom inh: reduces MITF-dependent TRPM1 promoter luciferase signal | 330,000 compounds, 0.83% hits | AID 488899 | inhibition, % at 12.5 µM | SK-MEL-5 TRPM1 promoter luciferase, 24 h;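 active = mean inhibition across replicates of 60% or more, whatever share of single replicates reaches that level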
KKLEB cytotox: CF airway cell cytotoxicity counter-screen; KKLEB CF airway cells viability, ATPlite luminescence, overnight; hits give low values; cells stimulated with P. aeruginosa culture filtrate; activity change (cytotoxicity), % at 5 µM; 360,000 compounds, 0.36% hits; AID 602141;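 active = corrected activity change at or below -50% at 5 µM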
Shn3 inh set2: reduces Shn3 3'UTR luciferase signal in osteoblasts. inhibition, % at 12.5 µM. 360,000 compounds, 0.52% hits. Clone20 osteoblast Shn3 3'UTR firefly luciferase, 24 h. AID 588674;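 active = mean inhibition of at least 75% with every replicate also reaching 75%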;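 note: 0% = median of neutral control wells and 100% = pilot-screen positive control compound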
CF NFkB block: inhibitors of cystic fibrosis induced NF-kB | KKLEB NF-kB-GFP reporter, PAF-induced, GFP fluorescence overnight | inhibition, % at 5 µM | 360,000 compounds, 0.86% hits | AID 588850;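 active = at least 50% inhibition at 5 µM, scaled per plate between neutral and stimulator controls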;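 note: PAF is a Pseudomonas aeruginosa culture filtrate used as stimulus; plate controls were PAF-stimulated DMSO wells for no effect and unstimulated DMSO wells for full effect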
Peg3 promoter: Peg3 promoter activity inhibition; HeLa PEG-Prom luciferase reporter, luminescence, overnight; inhibition, % at 20 µM; 360,000 compounds, 1.7% hits; AID 588405;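 active = inhibition of at least 50% at 20 µM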
CF NFkB inh conf: confirmation of cystic fibrosis induced NF-kB inhibitors; KKLEB CF airway cells, PAF-induced NF-kB-GFP fluorescence, overnight; shares compounds with CF NFkB block; 1,300 compounds, 64% hits; inhibition, % at 5 µM; in the data active = inhibition above about 40%;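 note: stimulus PAF is a Pseudomonas aeruginosa filtrate and not platelet activating factor; plate controls were DMSO wells with stimulus for no effect and unstimulated DMSO wells for full effect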
Mdm2 MdmX conf: confirmation of inhibitors of human Mdm2/MdmX interaction, set 2; 740 compounds, 99% hits; AID 504601; shares compounds with HIF-2a block; SaOS-2 split-luciferase Mdm2/MdmX complementation, luminescence; inhibition, % at 8 µM;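 active = mean inhibition of the luminescence signal across two replicates at or above 26 percent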
Target sequence (O15151 whole entry, looked up): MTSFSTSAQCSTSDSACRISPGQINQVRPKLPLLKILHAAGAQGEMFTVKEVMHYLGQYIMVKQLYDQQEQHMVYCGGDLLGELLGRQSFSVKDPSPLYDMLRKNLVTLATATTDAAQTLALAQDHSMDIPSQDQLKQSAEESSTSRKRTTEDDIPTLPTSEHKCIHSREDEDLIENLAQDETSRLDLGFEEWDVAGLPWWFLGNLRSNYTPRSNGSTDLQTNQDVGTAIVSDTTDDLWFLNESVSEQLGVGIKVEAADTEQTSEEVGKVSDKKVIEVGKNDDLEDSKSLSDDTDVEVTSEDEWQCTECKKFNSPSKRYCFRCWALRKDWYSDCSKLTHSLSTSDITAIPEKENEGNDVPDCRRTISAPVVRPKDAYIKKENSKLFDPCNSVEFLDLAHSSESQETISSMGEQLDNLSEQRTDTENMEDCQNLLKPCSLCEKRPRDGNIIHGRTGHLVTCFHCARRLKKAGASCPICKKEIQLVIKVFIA
Target sequence (Q00987 whole entry, looked up): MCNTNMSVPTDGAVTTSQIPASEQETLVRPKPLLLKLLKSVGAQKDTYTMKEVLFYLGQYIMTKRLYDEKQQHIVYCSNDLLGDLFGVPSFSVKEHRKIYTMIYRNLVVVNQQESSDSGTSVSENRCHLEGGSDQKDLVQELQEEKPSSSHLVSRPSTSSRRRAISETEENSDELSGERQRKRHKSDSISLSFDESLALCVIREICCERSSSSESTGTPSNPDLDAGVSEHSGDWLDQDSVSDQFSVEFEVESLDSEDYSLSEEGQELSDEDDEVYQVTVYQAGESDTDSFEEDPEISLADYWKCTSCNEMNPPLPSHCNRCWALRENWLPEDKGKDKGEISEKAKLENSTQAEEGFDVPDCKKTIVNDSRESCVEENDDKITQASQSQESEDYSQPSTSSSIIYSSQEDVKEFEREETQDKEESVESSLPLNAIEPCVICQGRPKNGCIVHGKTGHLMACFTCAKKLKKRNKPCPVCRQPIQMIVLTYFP
HIF-2a conf: confirmation of HIF-2a inhibitors | shares compounds with HIF-2a block | 786-0 RCC cells, HIF-2a luciferase reporter luminescence, overnight | inhibition, % at 18.8 µM | 1,800 compounds, 56% hits | AID 651580;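 active = mean inhibition across four replicates of at least 40 percent at the single tested concentration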
HIF-1a counter: inhibits HIF-1a reporter, a counter-screen for HIF-2a inhibitors | shares compounds with HIF-2a block | MiaPaCa-2 HIF-1a luciferase reporter, desferoxamine, overnight | inhibition, % at 18.8 µM | 1,800 compounds, 72% hits;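 active = mean inhibition of the reporter signal across four replicates at the single tested dose of 50% or more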
* hit, by the source's call; u = inconclusive; x = no result shown. The list is not random: actives were taken first. Their share in the collection is about 2.8%.

SMILES	HIF-2a block	TRPM1 prom inh	KKLEB cytotox	Shn3 inh set2	CF NFkB block	Peg3 promoter	CF NFkB inh conf	others
O=C(Nc1ccc(N2CCCC2)c(Cl)c1)c1ccc([N+](=O)[O-])o1	84*	73*	-46	64	70*	110*	-26	HIF-2a conf=50*;HIF-1a counter=107*
CC1(C(=O)O)CCN1C(=O)c1cccc(C(F)(F)F)c1 (stereo not drawn)	-1	x	9	-1	-2	-2	x
CCCCCC(=O)Nc1ccc(N2CCOCC2)c(S(=O)(=O)Nc2ccc(OC)cc2)c1	6	-2	13	16	5	7	x
CCOC(=O)c1nc(S(C)(=O)=O)ncc1Cl	46*	29	-4	96*	69*	105*	-14	HIF-2a conf=-3;HIF-1a counter=6
Cc1cccc(NC(=O)Nc2cccc(C#N)c2)n1	-307	-41	6	-89	16	-82	x
O=Nc1c2cc(-c3ccccc3)[nH]nc-2c2ccccc12	-50	27	-11	6	-77	10	x
COC(CNC(=O)CCc1c(C)nc2c(c(C)nn2-c2ccc(C)cc2)c1C)OC	2	9	0	20	4	-3	x
CCC(=O)Nc1nc(C)c(-c2csc(Nc3cccc(C(=O)O)c3)n2)s1	-14	3	10	-13	4	-39	x
CS(=O)(=O)c1ncc(Cl)c(C(=O)Nc2ccc(OC(F)F)cc2)n1	92*	73*	-37	93*	90*	102*	88*	Mdm2 MdmX conf=103*;HIF-2a conf=98*;HIF-1a counter=100*
O=C(C(=Cc1ccccc1)CN1CCCCC1)c1ccccc1	80*	97*	-84*	95*	80*	103*	x	HIF-2a conf=98*;HIF-1a counter=105*
CC(C)CNC(=O)c1coc(=O)c(Br)c1	70*	1	-12	1	74*	74*	95*	HIF-2a conf=-12;HIF-1a counter=52*
O=c1cc(C(F)(F)F)[nH]c2c(C(F)(F)F)cccc12	-3	5	-2	-12	57*	24	1
COc1ccc(-n2nnnc2S(=O)(=O)Cc2ccc(C(=O)O)cc2)cc1	12	9	-42	2	89*	37	91*
CC(C)(C)S(=O)(=O)c1nc2ccccc2s1	6	-11	-12	7	-1	-5	x
COc1cccc(CNC(=O)[C@@H]2CCCN2C(=O)[C@H]2CCCCN2S(=O)(=O)c2ccc(OC)c(C)c2)c1	-6	x	x	x	x	x	x
COc1cc(-c2nc(-c3ccc(NC(=O)c4ccc5c(c4)OCO5)cc3)no2)cc(OC)c1OC	-138	-1	-49	4	58*	-77	42*	Mdm2 MdmX conf=88*
CSCCOC(=O)C1=C(C)NC(=O)NC1c1ccc2c(c1)OCO2 (stereo not drawn)	19	-7	6	8	-10	13	x
Cn1c(N)c(C(=O)COC(=O)c2ccccc2C(=O)c2ccc(Cl)c([N+](=O)[O-])c2)c(=O)n(C)c1=O	71*	92*	-19	16	65*	96*	34	HIF-2a conf=32;HIF-1a counter=93*
C[C@@]12CCC=C[C@H]1[C@H](c1ccc3ccccc3c1Br)N(Cc1ccccc1)C2=O	26	19	-21	14	57*	45	40*
CC(=O)c1ccc(-c2cnc3c(NC=O)cc(-c4ccc(C(=O)NC5CC5)cc4)cn23)cc1	39*	x	-30	41	56*	63*	61*	HIF-2a conf=37;HIF-1a counter=94*
O=C1NCCc2c1[nH]c1c(Cl)ccc(Cl)c21	38	-15	-15	3	56*	17	71*
COc1ccc(C2c3c(-c4ccccc4O)n[nH]c3C(=O)N2CCc2ccc(OC)c(OC)c2)cc1 (stereo not drawn)	36	-11	-11	12	7	26	x
CN(C)CCCN(C(=O)CCS(=O)(=O)c1ccccc1)c1nc2cc3c(cc2s1)OCO3	62*	58	-11	7	96*	107*	104*	HIF-2a conf=38;HIF-1a counter=102*
N#C/C(=C\c1cccc(NC(=O)c2ccccc2Cl)c1)C(=O)NCCc1ccccc1	80*	37	-31	-18	82*	12	9	HIF-2a conf=45*;HIF-1a counter=93*
CS(=O)(=O)Nc1ccc(-c2cnc3cccnn23)cc1	-29	x	-1	1	60*	-5	71*
SMILES	HIF-2a block	TRPM1 prom inh	KKLEB cytotox	Shn3 inh set2	CF NFkB block	Peg3 promoter	CF NFkB inh conf	others
CC1CCC/C=C/C(=O)c2c(O)cc(O)cc2CC(=O)O1 (stereo not drawn)	91*	92*	-5	87*	82*	106*	36	Mdm2 MdmX conf=103*;HIF-2a conf=80*;HIF-1a counter=102*
O=C(NCCN1CCOCC1)C(=O)NCC1OCCCN1S(=O)(=O)c1cc(F)ccc1F (stereo not drawn)	-2	3	0	4	4	3	x
BrC(=C\c1ccccc1)/C=N/n1cnnc1	61*	83*	-10	52	58*	111*	-77	HIF-2a conf=23;HIF-1a counter=97*
N#Cc1sc2nccc(Nc3ccccc3)c2c1N	17	x	-14	37	81*	23	x	Mdm2 MdmX conf=91*
O=C(CCc1ccc(S(=O)(=O)N2CCOCC2)cc1)Nc1ccc(F)cc1[N+](=O)[O-]	-8	14	21	22	-4	7	x
O=C(NN=Cc1c(O)ccc2ccccc12)c1ccc2c(c1)OCO2	-65	u	-14	89*	4	15	x	Mdm2 MdmX conf=88*
COc1cc(C#N)ccc1OCC(=O)Nc1cccc(S(=O)(=O)N(C)c2ccccc2)c1	3	x	-16	14	-18	19	x
O=C(NNc1nc2ccccc2s1)Nc1ccc(F)cc1	-193	-67	-5	-58	-38	-212	x
O=C(NCCC1=CCCCC1)c1coc(=O)c(Br)c1	65*	3	11	42	85*	81*	93*	HIF-2a conf=-10;HIF-1a counter=64*
COC(=O)[C@@]12C[C@@H](CC(=O)NCCc3ccccc3OC)C(=O)N(Cc3cccc4ccccc34)C1=CCC(C)(C)C2	-10	x	x	x	x	x	x
Cc1ccc2nc3c(c(N)c2c1)CCN3C	-8	8	9	4	-36	-21	x
O=C(c1ccc(S(=O)(=O)c2cccc(Cl)c2)c([N+](=O)[O-])c1)N1CCN(Cc2ccccc2)CC1	28	60	-39	25	78*	33	-95	Mdm2 MdmX conf=101*
O=C(Nc1ccc(N2CCN(Cc3ccccc3F)CC2)cc1)c1ccc([N+](=O)[O-])o1	93*	98*	-77*	64	81*	100*	x	HIF-2a conf=31;HIF-1a counter=105*
CCOC(=O)COc1ccc2ccccc2c1/C=C/[N+](=O)[O-]	90*	83*	-23	95*	62*	107*	107*	HIF-2a conf=86*;HIF-1a counter=104*
